Measurements reported in PubChem BioAssay (NCI).
This is part of a sample that, as a whole, favours compounds with a hit. Of some 83,000 tested, about 20% had one in any assay.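 Activity criterion: percent growth below 10, measured after cells in 96-well plates were exposed to a single compound concentration for 48 hours.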 A number with no mark means an inactive call. Activity calls are given as the source filed them.

Each compound was assayed on RPMI-8226 leukemia (assay: NCI-60 one-dose screen, 48 h (100 = growth as untreated, 0 = no growth, -100 = all killed)). Settings: 10 µM unless noted.

First: CSc1nc(NCc2ccccc2)c(C#N)c(-c2cccc([N+](=O)[O-])c2)n1
Second: Cn1c(=O)c2c(nc3n(-c4ccc(Cl)cc4Cl)c(Sc4nc(-c5ccccc5)c(C#N)c(=O)[nH]4)cn23)n(C)c1=O
The growth of the first is higher: 100% for the first, 59.3% for the second.

Compared with `CC1(C)CC[C@]2(C(=O)Nc3ccccn3)CC[C@]3(C)C(=CC[C@@H]4[C@@]5(C)C/C(=C/c6cccnc6)C(=O)C(C)(C)[C@@H]5CC[C@]43C)[C@H]2C1`, `COC(=O)[C@]12CCC(C)(C)C[C@H]1[C@H]1C(=O)C[C@@H]3[C@@]4(C)c5c([nH]c6ccccc6c5=O)C(C)(C)[C@@H]4CC[C@@]3(C)[C@]1(C)CC2` is higher in growth: 13.3% for the first, 34.9% for the second.

Compared with `CC1=CC(=NN=c2cc(C)n([O-])c(C)c2)C=C(C)[N+]1=O`, `CCC(=O)c1ccc(Cl)s1` is higher in growth: 67.4% for the first, 104% for the second.

For `O=C(/C=C/c1cccc(Cl)c1)c1ccc(O)c(CN2CCN(c3cc4c(cc3F)c(=O)c(C(=O)O)cn4C3CC3)CC2)c1`, the growth was 4.11% (active).

The compounds below were run on OVCAR-8 ovarian in the same assay as above. Settings: 10 µM unless noted.

Going from `COc1cccc(-c2nc3sccn3c2-c2ccnc(NCCCNS(=O)(=O)c3c(Cl)cccc3Cl)c2)c1` to `COc1ccc(Nc2nc(SC)nc(-c3cccc([N+](=O)[O-])c3)c2C#N)cc1`, the growth falls from 51.5% to 39.4%.

First: CC1=NN(c2nc(-c3ccc(Cl)cc3)c(C#N)c(N3CCOCC3)n2)C(=O)C1
Second: CSc1nc(NCCN2CCOCC2)c(C#N)c(-c2cccc([N+](=O)[O-])c2)n1
The growth of the first is higher: 99.3% for the first, 97.4% for the second.

Compared with `Cc1nc2c3c(-c4ccccc4)c(-c4ccccc4)oc3ncn2n1`, `O=C1CC(=NCC(=O)n2c(-c3ccccc3)nc3ccccc32)NN1` is higher in growth: 97.3% for the first, 102% for the second.

Going from `C=CC(=O)Nc1cccc(-c2nc(SC)nc(NCc3ccccc3)c2C#N)c1` to `N#Cc1c(N)n(CCNC(=O)c2ccccc2)c2nc3ccccc3nc12`, the growth rises from 39.8% to 102%.

First: C=C(C)[C@@H]1CC[C@]2(C(=O)OC)CC[C@]3(C)[C@H](CC[C@@H]4[C@@]5(C)C/C(=C/c6cccc(I)c6)C(=O)C(C)(C)[C@@H]5CC[C@]43C)[C@@H]12
Second: COc1cc(/C=C/c2cc(O)c3cc(C(C)=O)c(=O)oc3c2)cc2c1O[C@]1(C)CC[C@@H](O)C(C)(C)[C@H]1C2
The growth of the first is higher: 101% for the first, 84.4% for the second.

Compared with `Cc1c(/C=C/[N+](=O)[O-])ccc2c1[nH]c1ccccc12`, `N#CCCN=Nc1c(O)[nH]c2ccc([N+](=O)[O-])cc12` is higher in growth: 94.1% for the first, 102% for the second.

First: COc1cc(/C=C/C(=O)c2ccc(O)c(CN3CCN(c4cc5c(cc4F)c(=O)c(C(=O)O)cn5C4CC4)CC3)c2)cc(OC)c1OC
Second: COc1cc2nc(N3CCCC3)nc(NCc3ccccc3)c2cc1OC
The growth of the first is lower: 30.8% for the first, 78.9% for the second.

Going from `C=CCSSc1ncnc2c1ncn2C1OC(CO)C(O)C1O` (stereo not given) to `Nc1nc2ncc(CCNc3ccc(C(=O)O)cc3)nc2c(=O)[nH]1`, the growth rises from 20.1% to 108%.

Going from `CC[C@H]1OC(=O)[C@H](C)[C@@H](O[C@H]2C[C@@](C)(OC)[C@@H](O)[C@H](C)O2)[C@H](C)[C@@H](O[C@@H]2O[C@H](C)C[C@H](N(C)C)[C@H]2O)[C@](C)(O)C[C@H](C)CN(C)[C@H](C)[C@@H](O)[C@]1(C)O` to `CC[C@@H]1O[C@H](O[C@@H](c2cnc[nH]2)[C@H](NC(=O)c2nc([C@H](CC(N)=O)NC[C@@H](N)C(N)=O)nc(N)c2C)C(=O)N[C@H](C)[C@H](O)[C@H](C)C(=O)N[C@@H](C(=O)NCCc2nc(-c3nc(C(=O)NCCCCN=C(N)N)cs3)cs2)[C@@H](C)O)[C@H](O[C@@H]2O[C@H](CO)[C@H](O)[C@H](OC(N)=O)[C@@H]2O)[C@H](C)[C@@H]1C`, the growth falls from 115% to 47.2%.

Compared with `CC(C)c1c(C(=O)c2ccccc2)c(-c2ccccc2)c(-c2ccc(F)cc2)n1CC[C@@H](O)C[C@@H](O)CC(=O)O`, `CC(C)(O)c1cn(CCCCN2C(=O)C(=O)c3ccccc32)nn1` is higher in growth: 49.6% for the first, 102% for the second.

`CCCOc1ccc2nc(NC(=O)OC)[nH]c2c1` was tested, and the growth was 3.91% (active).
For `COc1cc2nc(N3CCCC3)nc(Nc3ccccc3)c2cc1OC`, the growth was -30.1% (active).
`CCCN1CCN(c2ccc3nc(-c4ccc5nc(-c6ccc(OCC)cc6)[nH]c5c4)[nH]c3c2)CC1` was tested, and the growth was 0.816% (active).
